A selection: hits, their analogues and other compounds. The true share with any hit is near 3.6%.
HepG2 tox-1 = qHTS for Inhibitors of TGF-b: Cytotox Counterscreen | HepG2 CAGA-GFP viability, ATP luminescence, 18 h | Potency, µM (top dose mostly 46.1 µM), inactives show at the highest dose activity change, negative = cytotoxicity, hits mostly cytotoxic | 410,000 tested, 0.76% active
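HepG2 CAGA-GFP cells (1000/well, DMEM with 1% FBS) received compound, then TGF-beta at 500 pg/mL final, and were incubated 18 hours at 37 degrees C. Viability was read by CellTiter-Glo luminescence. Media-only wells were set as complete cell-killing and DMSO as no toxicity.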
A549 tox = Nrf2 qHTS screen for inhibitors: counterscreen for cytotoxicity; A549 ARE-Fluc cells, CellTiter-Fluor viability, 18-24 h; Potency, µM (highest dose often 46 µM), inactives show top-dose activity change, negative = cytotoxicity, most hits filed as inhibitors; 390,000 tested, 0.16% active; also: % is scaled to controls: 0 for no effect and ±100 for the full control effect
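A549 ARE_Fluc cells in 5% FBS OPTI-MEM were exposed to compounds in concentration-response for 18-24 h at 37 deg C. Viability was read by CellTiter-Fluor fluorescence (Ex 405/Em 525) after 30 min, before the luciferase read.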
Nrf2 activator = qHTS of Nrf2 Activators; AREc32 ARE-luciferase reporter (MCF7-derived line), luminescence, 24 h; Potency, µM (titrated, usually from 46.1 µM), for inactives: at the top dose activation, most hits filed as activators; 410,000 tested, 0.31% active; AID 624171, 2012; also: % of control where 0% means no effect; nearly all actives have a fitted effect of over 65% in size
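Cells of the AREc32 ARE-luciferase line are plated in OPTI-MEM containing 5% FBS and left overnight at 37 deg C. Compounds are pinned in, incubation continues 24 hr, and firefly luciferase signal is then measured.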
TGFb SMAD3 inh = qHTS for Inhibitors of TGF-b. HepG2 CAGA-GFP TGF-b/SMAD3 reporter, GFP fluorescence, 18 h; TGF-beta stimulated, 500 pg/mL final. Potency, µM (top dose mostly 46.1 µM), inactives show top-dose activity, negative = inhibition, usual class: inhibitors. 410,000 tested, 1.2% active. AID 588855, 2011; also: % is scaled to controls: 0 for no effect and ±100 for the full control effect; nearly all actives have a fitted effect of over 65% in size
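Read-out: total well GFP (ex488/em500-530) summed from mean per-cell fluorescence. Cells: HEPG2 CAGA-GFP, 1% FBS DMEM, 18 h at 37 degrees C with 500 pg/mL final TGF-beta. Unstimulated wells served as the full-inhibition control; stimulated DMSO wells = 0%.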
Nrf2 inh = Nrf2 qHTS screen for inhibitors | A549 ARE-Fluc reporter, luciferase luminescence, 18-24 h | 360,000 tested, 2.1% active | Potency, µM (doses to about 46 µM), for inactives: top-dose activity change, negative = inhibition, usual class: inhibitors; also: % is scaled to controls: 0 for no effect and ±100 for the full control effect; nearly all actives have a fitted effect of over 60% in size
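In this cell-based qHTS, ARE-driven firefly luciferase in A549 cells reports Nrf2 activity; the luminescent signal after BugLite lysis is the measured value, with a prior CellTiter-Fluor read for cell health.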
TGFb CAGA inh = qHTS for Inhibitors of TGF-b: Confirmation of Cherry Picks; shares compounds with TGFb SMAD3 inh; 1,600 tested, 63% active; AID 720534, 2013; HepG2 CAGA-GFP TGF-b reporter, GFP fluorescence, 18 h; cells stimulated with TGF-beta, 500 pg/mL; Potency, µM (doses to about 46.1 µM), for the others: top-dose activity, negative = inhibition, most hits filed as inhibitors; also: % is scaled to controls: 0 for no effect and ±100 for the full control effect; nearly all actives have a fitted effect of over 65% in size
HepG2 tox-2 = qHTS for Inhibitors of TGF-b: Cytotox Counterscreen for Cherry Picks | shares compounds with TGFb SMAD3 inh | HepG2 CAGA-GFP viability, ATP luminescence, 18 h; cells stimulated with TGF-beta, 500 pg/mL | Potency, µM (series often up to 46.1 µM), inactives show at the top dose activity, negative = cytotoxicity, hits mostly inhibitors | 1,600 tested, 27% active; also: % is scaled to controls: 0 for no effect and ±100 for the full control effect; nearly all actives have a fitted effect of over 70% in size
TGFb CCL64 inh = qHTS for Inhibitors of TGF-b: CCL64 Cells Orthogonal Assay for Cherry Picks | Potency, µM (series often up to 46.1 µM), inactives show top-dose activity, negative = inhibition, actives largely listed as inhibitors | CCL64 CAGA-GFP reporter, TGF-b stimulated, GFP fluorescence, 18 h | 1,600 tested, 41% active | shares compounds with TGFb SMAD3 inh | AID 720536, 2013; also: nearly all actives have a fitted effect of over 65% in size
COP TGFb inh = qHTS for Inhibitors of TGF-b: Hit Validation in HepG2 Cells using COP promoter. Potency, µM (highest dose often 46.1 µM), inactives show top-dose activity, negative = inhibition, most hits filed as inhibitors. shares compounds with TGFb SMAD3 inh. 1,600 tested, 3% active. AID 720537, 2013. HepG2 COP-GFP TGF-b reporter, GFP fluorescence, 18 h; cells stimulated by added recombinant TGF-beta; also: nearly all actives have a fitted effect of over 70% in size
The depositor's hits bear a star; [ ] = remark or other dose. Calls follow the shape of the dose curve; as a rule, active = well fitted curve in the direction sought with a large enough effect; inconclusive = small, poorly fitted or top-dose-only effect, or another doubt; inactive = no such curve, though single readings can be large; an effect the other way counts as inactive or inconclusive. Potency is read from the fitted curve at half-maximal effect.

For Cc1cc(Nc2cccc([N+](=O)[O-])c2)n2c(nc3ccccc32)c1C#N the results were HepG2 tox-1 -40.1%, A549 tox inconclusive, Nrf2 activator 3.9%, TGFb SMAD3 inh 1.58µM*, Nrf2 inh 10.3µM*, TGFb CAGA inh inconclusive, HepG2 tox-2 inconclusive, TGFb CCL64 inh 5.17µM* and COP TGFb inh 32.9%.
`COC(=O)c1ccc(NS(=O)(=O)c2cc3c4c(c2)CCN4C(=O)CC3)cc1` gave HepG2 tox-1 -11.3%, A549 tox -0.6%, Nrf2 activator 0.0%, TGFb SMAD3 inh -11.0% and Nrf2 inh -15.3%.
`CN(C(=S)NC(=O)c1ccccc1Br)C1CCCCC1` gave HepG2 tox-1 -23.0%, A549 tox 14.3%, Nrf2 activator 2.5%, TGFb SMAD3 inh inconclusive, Nrf2 inh inconclusive, TGFb CAGA inh -19.8%, HepG2 tox-2 -13.5%, TGFb CCL64 inh 8.6% and COP TGFb inh 1.5%.
Cc1ccc(NC(=O)c2ccc3nsnc3c2)c(Cl)c1 was read as HepG2 tox-1 -22.0%, A549 tox -0.1%, Nrf2 activator 3.2%, TGFb SMAD3 inh -11.0% and Nrf2 inh inconclusive.
CC1Sc2ccc(S(=O)(=O)N3CCC(C(=O)Nc4ccc(Cl)cc4)CC3)cc2NC1=O (centres undefined) was read as HepG2 tox-1 -9.5%, A549 tox 0.6%, Nrf2 activator 7.5%, TGFb SMAD3 inh 20µM*, Nrf2 inh -2.8%, TGFb CAGA inh 5.17µM*, HepG2 tox-2 inconclusive, TGFb CCL64 inh inconclusive and COP TGFb inh 30.4%.
Screening CCCCOc1ccc(C(=O)NC(=S)Nc2ccc(CN3CCOCC3)cc2)cc1 returned HepG2 tox-1 1.7%, A549 tox -3.3%, Nrf2 activator 0.3%, TGFb SMAD3 inh -3.3% and Nrf2 inh -25.3%.
Cc1ccc(CNC(=O)CN2C(=O)CSc3ccc(S(=O)(=O)N4CCCCC4)cc32)cc1 was read as HepG2 tox-1 -10.4%, A549 tox -4.1%, Nrf2 activator 0.1%, TGFb SMAD3 inh -3.5% and Nrf2 inh -6.6%.
For COC(=O)C(O)(CC(=O)Nc1cc(OC)c(OC)c(OC)c1)C(F)(F)F (centres undefined) the results were HepG2 tox-1 2.1%, A549 tox -4.1%, Nrf2 activator -0.5% and TGFb SMAD3 inh -0.5%.
CS(=O)(=O)Nc1ccc(C2=NN(C(=O)c3ccccc3)C(c3cccs3)C2)cc1 (centres undefined) was read as HepG2 tox-1 -6.2%, A549 tox -10.7%, Nrf2 activator 3.0%, TGFb SMAD3 inh -8.0% and Nrf2 inh inconclusive.
Screening CC(C)C[C@H]1CNC(=S)N1C[C@H]1CCCN1C[C@H](Cc1ccc(O)cc1)N1C[C@H](CC(C)C)N(CC2CCCCCC2)C1=S returned HepG2 tox-1 -22.8%, Nrf2 activator 0.0%, TGFb SMAD3 inh 6.31µM*, TGFb CAGA inh 4.61µM*, HepG2 tox-2 inconclusive, TGFb CCL64 inh 10.3µM* and COP TGFb inh 25.1%.
For COc1ccc(CN2CCc3ccc(NC(=O)c4ccncc4)cc3C2)c(F)c1 the results were HepG2 tox-1 -12.8%, A549 tox -5.7%, Nrf2 activator -0.2%, TGFb SMAD3 inh -28.9% and Nrf2 inh inconclusive.
For CCN(CCCNS(=O)(=O)c1cc(-c2cc(C)no2)ccc1C)Cc1ccccc1 the results were HepG2 tox-1 -27.4%, A549 tox 4.9%, Nrf2 activator 3.1%, TGFb SMAD3 inh inconclusive and Nrf2 inh 4.7%.
COc1ccc(/C(C)=N/Nc2ccccc2Cl)c(O)c1 was read as HepG2 tox-1 -0.4%, A549 tox 0.4%, Nrf2 activator 16.1%, TGFb SMAD3 inh 1.8% and Nrf2 inh inconclusive.
Screening O=C(Nc1cccc(NC(=O)c2ccc([N+](=O)[O-])o2)c1)c1ccco1 returned HepG2 tox-1 11.2µM*, A549 tox -0.6%, Nrf2 activator inconclusive, TGFb SMAD3 inh 3.98µM*, Nrf2 inh 18.2%, TGFb CAGA inh 6.51µM*, HepG2 tox-2 inconclusive, TGFb CCL64 inh 16.4µM* and COP TGFb inh inconclusive.
`CCc1cc2c(=O)[nH]c(N3CCCC3)nc2s1` gave HepG2 tox-1 6.7%, A549 tox 3.0%, Nrf2 activator 0.2%, TGFb SMAD3 inh 36.7% and Nrf2 inh 2.7%.
For Cc1ccc2nc3c(c(Nc4ccc5c(c4)OCCO5)c2c1)CCC3 the results were HepG2 tox-1 -20.5%, A549 tox -9.5%, Nrf2 activator -0.7%, TGFb SMAD3 inh 3.55µM*, Nrf2 inh -6.0%, TGFb CAGA inh inconclusive, HepG2 tox-2 inconclusive, TGFb CCL64 inh inconclusive and COP TGFb inh 78.3%.
`COc1ccc(NC(=O)Nc2cc(C)ccc2F)cc1` gave HepG2 tox-1 -28.2%, A549 tox 3.1%, Nrf2 activator 0.5%, TGFb SMAD3 inh 0.1% and Nrf2 inh inconclusive.
Clc1ccc2c(NCc3ccccn3)ccnc2c1 was read as HepG2 tox-1 -29.7%, A549 tox 5.7%, Nrf2 activator 0.7%, TGFb SMAD3 inh 12.6µM*, Nrf2 inh -22.5%, TGFb CAGA inh 2.06µM*, HepG2 tox-2 -26.0%, TGFb CCL64 inh 8.2µM* and COP TGFb inh -1.1%.
